Records with an inconclusive call do not appear. Active and inactive are the calls of the source. How the source made its calls, unless noted: active means hit-call score of the fitted dose curve at least 0.9, where 1 is the maximum; inactive means score below 0.9.
How the values were obtained:
[1] = molecular target: Nucleoli Translocation, AR (gene 367) (UniProt P10275); experiment: UPITT_HCI_U2OS_AR_TIF2_Nucleoli_Agonist: University of Pittsburgh U2OS Androgen Receptor-Transcriptional Intermediary Factor 2 (AR-TIF2) Agonism High Content Imaging Assay for Nucleoli Translocation (AID 2283998; active means hit-call score of the fitted dose curve at least 0.9, where 1 is the maximum)
Summary of the method: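 U2OS cells expressing RFP-tagged human AR and GFP-tagged TIF2; red fluorescence in nucleoli quantified by high-content imaging. Primary screen at 20 uM final (0.2% DMSO); concentration-response 0.195–50 uM (0.5% DMSO), fitted upward versus DMSO.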

[2] = molecular target: Ratio of Nucleoli Translocation and Cytoplasm, AR (gene 367) (UniProt P10275); experiment: UPITT_HCI_U2OS_AR_TIF2_Nucleoli_Cytoplasm_Ratio_Agonist: University of Pittsburgh U2OS Androgen Receptor-Transcriptional Intermediary Factor 2 (AR-TIF2) Agonism High Content Imaging Assay for Ratio of Nucleoli Translocation and Cytoplasm (AID 2284000; active means hit-call score of the fitted dose curve at least 0.9, where 1 is the maximum;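 further: hits raise the red nucleolar to cytoplasm ratio above vehicle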)
Summary of the method: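 Primary screen at 20 uM final (0.2% DMSO), then triplicate confirmation and dose-response from 0.195 to 50 uM final (0.5% DMSO). Cells: U2OS with AR-RFP and TIF2-GFP. Endpoint is the nucleoli/cytoplasm red-fluorescence ratio, gain-of-signal vs DMSO.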

[3] = CCTE_Harrill_HTTr_Viability_MCF7: CCTE's 6-hour Cell Viability Assessment for the High-Throughput Transcriptomics (HTTr) Platform, in MCF-7 cells cultured in DMEM + 10% fetal bovine serum, Harrill Lab (AID 2284010)
Summary of the method: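 Propidium iodide exclusion, imaged by high-content analysis, gauged viability after a six-hour exposure across eight concentrations. Cells were MCF-7 grown in DMEM with 10% fetal bovine serum; fits run in both directions against DMSO.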

[4] = CCTE_Harrill_HTTr_Apoptosis_MCF7: CCTE's 6-hour Apoptosis Assessment for the High-Throughput Transcriptomics (HTTr) Platform, in MCF-7 cells cultured in DMEM + 10% fetal bovine serum, Harrill Lab (AID 2284011)
Summary of the method: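 MCF-7 cells in DMEM + 10% FBS exposed 6 h to chemicals over an eight-point dilution series. Caspase-3/7 activation imaged by high-content CellEvent Green staining; fitted bidirectionally versus DMSO.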

[5] = CCTE_Harrill_HTTr_CellCount_MCF7: CCTE's Cell Proliferation Assessment for the High-Throughput Transcriptomics (HTTr) Platform, Harrill Lab (AID 2284012; active means hit-call score of the fitted dose curve at least 0.9, where 1 is the maximum;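 further: cells exposed to compound for six hours; intended direction is loss of nuclei count meaning fewer cells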)
Summary of the method: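 Cell count from high-content imaging of Hoechst-labeled nuclei serves as viability/growth readout. Chemicals were applied to MCF-7 cells in eight concentrations for six hours, with fitting in both directions relative to DMSO.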

DIO1 (gene 1733) = experiment: CCTE_GLTED_hDIO1: CCTE's human Deiodinase 1 (DIO1) Inhibition Assay, Great Lakes Toxicology and Ecology Division (GLTED) Lab (AID 2283987; active means hit-call score of the fitted dose curve at least 0.9, where 1 is the maximum;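 further: isolated human DIO1 enzyme in a cell-free setup rather than cells; enzyme activity read as free iodide liberated from substrate via Sandell-Kolthoff colorimetry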)
Summary of the method: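 Cell-free human DIO1 enzyme incubated 3 h with test chemical; iodide freed from substrate then measured by Sandell-Kolthoff absorbance. Run in triplicate; loss of signal relative to DMSO taken as inhibition.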

[6] = CCTE_Simmons_MITO_basal_resp_rate: CCTE's HepG2 Seahorse XF Respirometric Screening Assay at Basal Respiratory State, Simmons Lab (AID 2284001); conditions: actives raise or lower the signal
Summary of the method: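 Readout is oxygen consumption rate after test compound injection, measured by Seahorse XF in HepG2 cells. Seven concentrations from 125 nM up to 100 uM final are tested, and activity in either direction is fitted against DMSO.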

[7] = CCTE_Simmons_MITO_inhib_resp_rate: CCTE's HepG2 Seahorse XF Respirometric Screening Assay at Inhibited Respiratory State [full ETC block], Simmons Lab (AID 2284006); conditions: actives raise or lower the signal
Summary of the method: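 This endpoint is the respiration rate remaining after rotenone/antimycin A block, in HepG2 cells on a Seahorse XF96. Chemicals spanned 125 nM–100 uM final, in three biological replicates. OCR was read every 6 minutes for 72 minutes and compared with DMSO vehicle.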

[8] = CCTE_Simmons_MITO_viability: CellTiter-Glo Viability Assessment for CCTE's HepG2 Seahorse XF Respirometric Screening Assay [post-hoc], Simmons Lab (AID 2284007; active means hit-call score of the fitted dose curve at least 0.9, where 1 is the maximum)
Summary of the method: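 Luciferase-coupled ATP read-out after the Seahorse run: HepG2 cells treated 90 minutes with test chemical, 7-point series of 125 nM–100 uM final, in triplicate biological runs. Vehicle DMSO; dichlone as positive control over 8 concentrations.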

[9] = molecular target: Ratio of Nucleoli Translocation and Cytoplasm, AR (gene 367) (UniProt P10275); experiment: UPITT_HCI_U2OS_AR_TIF2_Nucleoli_Cytoplasm_Ratio_Antagonist: University of Pittsburgh U2OS Androgen Receptor-Transcriptional Intermediary Factor 2 (AR-TIF2) Antagonism High Content Imaging Assay for Ratio of Nucleoli Translocation and Cytoplasm (AID 2283999; active means hit-call score of the fitted dose curve at least 0.9, where 1 is the maximum;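 further: antagonists lower the DHT-driven ratio of nucleolar to cytoplasmic red signal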)
Summary of the method: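 High-content imaging of red fluorescence ratio, nucleoli versus cytoplasm, in U2OS expressing AR-RFP and TIF2-GFP, fitted relative to DHT. Compounds tested once at 20 uM final, then 0.195 to 50 uM final in serial dilution.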

[10] = CCTE_Shafer_MEA_acute_spike_number: CCTE's Neural Acute Assay for Total Number of Spikes, Shafer Lab (AID 2284008)
Summary of the method: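 Rat primary cortical neurons on 48-well MEA plates, DIV 13 or 15, at 37 C. 40 min baseline then 40 min with compound (0.03-40 uM); spikes detected at 8x rms noise, expressed as percent change from baseline.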

[11] = CCTE_Shafer_MEA_acute_firing_rate_mean: CCTE's Neural Acute Assay for Mean Firing Rate, Shafer Lab (AID 2284009);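 further: analyzed for loss of signal so actives lower firing rate relative to DMSO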
Summary of the method: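 Spontaneous spiking of primary rat cortical networks, DIV 13/15, 37 C. Compound 0.03-40 uM, n ≥3 wells; 40 min baseline vs 40 min treated. Endpoint fitted in loss-of-signal direction against DMSO.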

[12] = CCTE_Shafer_MEA_acute_burst_duration_mean: CCTE's Neural Acute Assay for Mean Burst Duration, Shafer Lab (AID 2284014);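 further: hits are decreases in mean burst duration relative to DMSO controls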
Summary of the method: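 Acute exposure of mature rat cortical networks (DIV 13 or 15) grown on microelectrode arrays to 0.03-40 uM compound. Mean burst duration compared with the 40-min pre-dose baseline over a 40-min post-dose recording at 37 C.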

[13] = CCTE_Shafer_MEA_acute_per_burst_spike_number_mean: CCTE's Neural Acute Assay for Average Number of Spikes Per Burst, Shafer Lab (AID 2284015);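 further: hits are decreases in mean spikes per burst versus baseline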
Summary of the method: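 Percent change in mean spikes per single-electrode burst is compared between a 40 min baseline and a 40 min recording with compound (0.03-40 uM). Cultures were rat cortical neurons on MEA plates at DIV 13 or 15, recorded at 37 C, with DMSO as the negative control.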

[14] = CCTE_Shafer_MEA_acute_interburst_interval_mean: CCTE's Neural Acute Assay for Mean Interburst Interval, Shafer Lab (AID 2284016);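 further: percent change of mean interburst interval versus each well's own pre-dose baseline; curves fitted for decrease in interburst interval relative to DMSO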
Summary of the method: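 Percent change in mean single-electrode interburst interval was calculated per well from 40 min recordings before and after compound (0.03-40 uM). Recordings were made at 37 C on rat cortical cultures at DIV 13 or 15, with spikes detected at 8x rms threshold.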

[15] = CCTE_Shafer_MEA_acute_burst_percentage_mean: CCTE's Neural Acute Assay for Percentage of Spikes in a Burst, Shafer Lab (AID 2284017);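 on AC50: curve fitted for loss of signal so potency reflects decreased burst percentage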
Summary of the method: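 Well-level mean burst percentage from a 40-min recording after compound (0.03-40 uM) expressed as percent change from a 40-min baseline at 37C. Cultures: primary rat cortical neurons on MEA, dosed on DIV 13 or 15; fitted downward relative to DMSO.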

[16] = CCTE_Shafer_MEA_acute_burst_percentage_std: CCTE's Neural Acute Assay for Standard Deviation of Burst Percentage, Shafer Lab (AID 2284018);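 further: fitted in the negative direction so actives lower burst percentage SD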
Summary of the method: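 Primary rat cortical neurons on 16-electrode MEA wells were recorded 40 min at baseline (DIV 13 or 15), then 40 min after compound (0.03-40 uM), at 37 C. Well value is SD across electrodes of spikes-in-bursts/total spikes; endpoint is percent change, DMSO-referenced.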

[17] = CCTE_Shafer_MEA_acute_per_network_burst_spike_number_std: CCTE's Neural Acute Assay for Standard Deviation of Number of Spikes in a Network Burst, Shafer Lab (AID 2284020);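 further: fitted for decrease in spike-number SD versus DMSO so actives lower it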
Summary of the method: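 Acute MEA exposure, rat cortical neurons, 0.03-40 uM. Per-well % change versus own baseline; DMSO as negative control.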

[18] = CCTE_Shafer_MEA_acute_per_network_burst_electrodes_number_mean: CCTE's Neural Acute Assay for Mean Number of Electrodes in a Network Burst, Shafer Lab (AID 2284021);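 further: curves fitted for decreases only so hits reduce electrodes per burst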
Summary of the method: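 Rat primary cortical neurons on 48-well MEAs, DIV 13 or 15, were treated at 0.03-40 uM. Spikes were detected at 8x rms noise and recorded at 37 C. The mean electrodes per network burst in a 40 min exposure recording was expressed as percent change from a 40 min baseline.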

[19] = molecular target: Estrogen receptor (Homo sapiens) (UniProt P03372); experiment: CCTE_Deisenroth_AIME_96WELL_LUC_Active: CCTE's 96-well Estrogen Receptor Transactivation Assay with AIME metabolic competence (ERTA luciferase; metabolism positive), Deisenroth Lab (AID 2284023; active means hit-call score of the fitted dose curve at least 0.9, where 1 is the maximum)
Summary of the method: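 Metabolism-positive mode: induced rat hepatic S9 in alginate microspheres conditions test solutions (0.002 - 200 uM, 10 points) for 2 hours. VM7Luc4E2 ER luciferase reporter cells then exposed 24 h; positive-direction fit against 17beta-estradiol, n=4 typical.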

Measured: AC50

Ratio of Nucleoli Translocation and Cytoplasm, AR (gene 367), sequence (P10275 whole entry, looked up): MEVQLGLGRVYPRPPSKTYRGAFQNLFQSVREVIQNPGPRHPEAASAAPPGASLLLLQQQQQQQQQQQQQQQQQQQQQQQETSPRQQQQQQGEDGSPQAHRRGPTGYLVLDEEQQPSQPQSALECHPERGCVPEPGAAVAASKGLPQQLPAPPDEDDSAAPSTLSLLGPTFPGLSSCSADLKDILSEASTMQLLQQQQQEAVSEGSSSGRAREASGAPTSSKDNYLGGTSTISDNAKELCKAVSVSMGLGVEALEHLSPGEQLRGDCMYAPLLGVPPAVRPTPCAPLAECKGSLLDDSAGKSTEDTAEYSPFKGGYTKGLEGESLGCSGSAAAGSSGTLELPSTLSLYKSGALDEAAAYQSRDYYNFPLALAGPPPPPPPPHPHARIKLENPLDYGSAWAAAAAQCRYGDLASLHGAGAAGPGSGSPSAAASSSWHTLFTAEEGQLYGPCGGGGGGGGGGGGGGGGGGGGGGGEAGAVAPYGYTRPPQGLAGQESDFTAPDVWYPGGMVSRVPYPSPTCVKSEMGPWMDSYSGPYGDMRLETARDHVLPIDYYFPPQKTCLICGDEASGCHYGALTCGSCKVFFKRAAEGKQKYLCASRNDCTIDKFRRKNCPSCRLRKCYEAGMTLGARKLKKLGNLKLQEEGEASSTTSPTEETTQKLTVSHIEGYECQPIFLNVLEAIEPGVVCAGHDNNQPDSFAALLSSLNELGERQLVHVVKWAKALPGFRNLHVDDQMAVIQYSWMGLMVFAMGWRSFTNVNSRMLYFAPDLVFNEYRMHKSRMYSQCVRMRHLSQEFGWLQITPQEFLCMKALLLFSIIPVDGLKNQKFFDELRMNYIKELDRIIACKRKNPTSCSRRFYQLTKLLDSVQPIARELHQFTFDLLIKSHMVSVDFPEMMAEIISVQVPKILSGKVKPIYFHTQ
Nucleoli Translocation, AR (gene 367), sequence (P10275 whole entry, looked up): as above
Estrogen receptor (Homo sapiens), sequence (P03372 whole entry, looked up): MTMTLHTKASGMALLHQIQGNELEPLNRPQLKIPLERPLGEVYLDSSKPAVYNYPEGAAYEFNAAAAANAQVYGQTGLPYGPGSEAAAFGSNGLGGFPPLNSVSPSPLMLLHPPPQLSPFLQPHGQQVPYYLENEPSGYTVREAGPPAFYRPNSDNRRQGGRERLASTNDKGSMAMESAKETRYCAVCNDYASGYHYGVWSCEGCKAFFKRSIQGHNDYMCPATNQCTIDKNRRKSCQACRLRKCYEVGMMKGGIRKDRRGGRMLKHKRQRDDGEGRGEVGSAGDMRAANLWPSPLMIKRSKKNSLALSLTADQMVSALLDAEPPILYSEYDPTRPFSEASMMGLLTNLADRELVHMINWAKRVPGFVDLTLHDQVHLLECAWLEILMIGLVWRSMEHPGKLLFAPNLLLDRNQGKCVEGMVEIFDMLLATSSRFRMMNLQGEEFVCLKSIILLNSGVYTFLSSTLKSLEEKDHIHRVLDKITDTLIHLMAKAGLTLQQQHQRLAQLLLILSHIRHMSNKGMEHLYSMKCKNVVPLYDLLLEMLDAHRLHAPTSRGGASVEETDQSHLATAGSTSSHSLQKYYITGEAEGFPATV

CCCCOC(=O)c1ccccc1
inactive: [1] | [2] | [3] | [4] | [5]

CNC(C)=O
inactive: [3] | [4]

CCCCCCCCCCCCCCCCOS(=O)(=O)O
inactive: [3] | [4]
active: DIO1 (gene 1733) 44.5 µM

NC(=O)NN=Cc1ccc([N+](=O)[O-])o1
active: [6] 50 µM | [7] 50 µM
inactive: [8] | [3] | [4]

COc1cc(C(C)C)c2c(c1)S(=O)(=O)N(COc1cc(=O)n3cccc(OCCN4CCCCC4)c3n1)C2=O
inactive: [1] | [9] | [2] | [10] | [11] | [3] | [4] | [13] | [14] | [15] | [18]
active: [12] 5 µM | [16] 7.87 µM | [17] 1.03 µM

C=CCc1cc(S(=O)(=O)c2ccc(O)c(CC=C)c2)ccc1O
active: [1] 84 µM | [6] 12.3 µM
inactive: [9] | [2] | [7] | [8] | [10] | [11] | [3] | [4] | [12] | [13] | [14] | [15] | [16] | [17] | [18]

Cn1c(=O)c2[nH]cnc2n(C)c1=O
inactive: [10] | [11] | [3] | [4] | [12] | [13] | [14] | [15] | [16] | [17] | [18]

OCc1ccccc1
inactive: [9] | [10] | [11] | [3] | [4] | [5] | [12] | [13] | [14] | [15] | [16] | [17] | [18]

O=C(O)c1cccc(C[C@@H]2COc3ccc(OCc4nc5cc(F)ccc5s4)cc3[C@@H]2O)c1
inactive: [6] | [7] | [8] | [3] | [4]

O=C1CN(N=Cc2ccc([N+](=O)[O-])o2)C(=O)N1
inactive: [6] | [8] | [3] | [4] | [5]
active: [7] 46.8 µM

Cc1ncc([C@@H](CCCCCCc2ccc3c(n2)NCCC3)CC(=O)O)cn1
inactive: [10] | [11] | [12] | [13] | [14] | [15] | [16] | [17] | [18]
active: [3] 0.0626 µM | [4] 1.6 µM | [5] 0.321 µM

CCCCCCCC1CCC(=O)O1 (configuration not stated)
active: [6] 46.4 µM | [15] 20 µM
inactive: [7] | [10] | [11] | [3] | [4] | [5] | [12] | [13] | [14] | [16] | [17] | [18]

c1ccc(C(O[C@@H]2CCCN(CCc3ccc4c(c3)OCO4)C2)c2ccccc2)cc1
active: [14] 4.15 µM
inactive: [10] | [11] | [3] | [4] | [5] | [12] | [13] | [15] | [16] | [17] | [18]

CCN(CC)C(=S)SSC(=S)N(CC)CC
active: [1] 50 µM | [9] 11.7 µM | [2] 64.4 µM
inactive: [6] | [7] | [8] | [3] | [4] | [5] | [19]

CCc1cccc(CC)c1N
inactive: [1] | [9] | [2] | [3] | [4] | [5]

CCOc1ccc2[nH]cc(C(=O)NCc3ccccc3)c(=O)c2n1
inactive: [6] | [7] | [8] | [3] | [4] | [5]

CCCCCCCC/C=C\CCCCCCCC(=O)OC[C@@H](O)[C@H]1OC[C@H](O)[C@H]1O
inactive: [10] | [11] | [3] | [4] | [5] | [12] | [13] | [14] | [15] | [16] | [17] | [18]

CCCCC(CC)C(=O)OCCOCCOCCOC(=O)C(CC)CCCC (configuration not stated)
inactive: [1] | [9] | [2] | [10] | [11] | [3] | [4] | [5] | [12] | [13] | [14] | [15] | [16] | [17] | [18]

Cc1nc(-c2ccccn2)ncc1C(=O)Nn1cc(C)c2cc(F)ccc21
inactive: [2] | [3] | [4] | [5]

CCCCCCOC(=O)CC(CC(=O)OCCCCCC)(OC(=O)CCC)C(=O)OCCCCCC
inactive: [1] | [2] | [3] | [4] | [5]
